A selection: hits, their analogues and other compounds. The true share with any hit is near 2.3%.
ELG1 DNA repair: inhibitors of ELG1-dependent DNA repair in HEK293T cells | HEK293T ELG1-luciferase reporter, luminescence, 16 h; DNA damage induced by 5-fluorouridine | hit rate 2.3% among 330,000 | Potency, µM (titrated, usually from 46.1 µM), for the others: at the top dose activity change, negative = inhibition, most hits filed as inhibitors; further: potency means the concentration at half of the fitted maximal effect; on the % scale 0 is the no-effect control and ±100 the full control effect; nearly all actives have a fitted effect of over 55% in size
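Quantitative HTS, concentration-response format. 2,000 cells/well co-treated with 5-fluorouridine and compound, 16 hr in 5% CO2 at 37 °C; ONE-Glo luminescence read after 30 min.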
TRPV1 ag: human TRPV1 agonism. TRPV1-expressing cells, Fluo-8 calcium influx, agonist mode. activation, % at 8.33 µM. hit rate 0.19% among 320,000. Q8NER1; in the data active means activation above about 80%; inconclusive means between about 30% and that limit; further: 0% is about no effect
Target sequence (Q8NER1 whole entry, looked up): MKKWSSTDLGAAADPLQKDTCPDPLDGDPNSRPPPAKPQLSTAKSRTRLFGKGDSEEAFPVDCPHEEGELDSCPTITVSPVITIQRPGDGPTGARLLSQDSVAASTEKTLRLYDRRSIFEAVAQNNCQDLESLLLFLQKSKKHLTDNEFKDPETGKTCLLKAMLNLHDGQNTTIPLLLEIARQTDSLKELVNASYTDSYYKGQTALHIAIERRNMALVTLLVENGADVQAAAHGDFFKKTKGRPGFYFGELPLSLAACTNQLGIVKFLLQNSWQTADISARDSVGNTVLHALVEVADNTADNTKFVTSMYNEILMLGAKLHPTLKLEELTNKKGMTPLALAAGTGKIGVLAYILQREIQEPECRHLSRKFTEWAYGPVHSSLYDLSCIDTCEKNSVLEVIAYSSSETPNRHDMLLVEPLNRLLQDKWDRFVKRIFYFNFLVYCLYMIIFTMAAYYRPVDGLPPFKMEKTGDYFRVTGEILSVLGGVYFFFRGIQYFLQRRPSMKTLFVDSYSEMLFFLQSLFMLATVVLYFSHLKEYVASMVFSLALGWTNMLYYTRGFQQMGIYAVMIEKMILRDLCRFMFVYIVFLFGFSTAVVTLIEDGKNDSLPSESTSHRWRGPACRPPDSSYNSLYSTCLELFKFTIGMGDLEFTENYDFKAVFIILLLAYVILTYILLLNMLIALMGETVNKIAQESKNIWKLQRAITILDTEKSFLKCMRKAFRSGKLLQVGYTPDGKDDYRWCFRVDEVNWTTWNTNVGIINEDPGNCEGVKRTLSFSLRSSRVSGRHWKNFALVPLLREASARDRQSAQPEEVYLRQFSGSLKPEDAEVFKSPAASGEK
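TRPV1-expressing cells were cultured overnight at 35.5C and loaded with Fluo-8 calcium dye for 40 to 90 min at room temperature. After a 10 s baseline, compound was added and calcium influx was read kinetically for 3 min (ex 480/em 520 nm).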
FUS yeast rescue: rescues growth of FUS-expressing yeast | S. cerevisiae FUS-expressing, growth rescue, OD600, 24 h | Potency, µM (titrated, usually from 76.6 µM), actives largely listed as activators | hit rate 0.24% among 390,000 | AID 1347120;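 further: potency means the concentration at half of the fitted maximal effect; plate controls were DMSO vehicle for no effect and reference control for full effect; nearly all actives have a fitted effect of over 55% in size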
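Galactose (2%) drives FUS expression in yeast precultured in raffinose; seeding density OD 0.005. Test compounds incubated 24hr at 30C and 99% humidity before absorbance at 600 nm was measured.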
Giardia kill: kills Giardia lamblia; Giardia lamblia trophozoite viability; activity change, % at 7.66 µM, hits read low; hit rate 0.15% among 340,000; in the data active means activity change below about -80%; inconclusive means between about -30% and that limit;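 further: parasites exposed to compound for two days anaerobically before the ATP read; on the % scale 0 is the no-effect control and ±100 the full control effect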
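Each well holds 100 Giardia trophozoites and compound. After two days (48 hrs) at 37 deg C in anaerobic conditions, ATP is quantified by luminescence.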
TRPV1 PAM: potentiators of human vanilloid receptor 1 (TRPV1) | hit rate 0.02% among 320,000 | potentiation, % at 8.33 µM | Q8NER1 | TRPV1-expressing cells, Fluo-8 calcium influx, capsaicin EC20 potentiation; in the data active means potentiation above about 80%; inconclusive means between about 30% and that limit; further: 0% is about no effect
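Fluo-8 calcium influx in TRPV1-expressing cells, kinetic read (ex 480/em 520 nm). Compound added and read 3 min for agonist activity, followed by capsaicin at EC20 final and 2 min further read for enhancement.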
ELG1 FLuc counter: luciferase inhibition in cell-free luciferin readout for ELG1 hits | shares compounds with ELG1 DNA repair | cell-free firefly luciferase luminescence counter-screen, ViewLux | Potency, µM (top dose mostly 46.1 µM), for the others: at the highest dose activity change, negative = inhibition, actives largely listed as inhibitors | hit rate 3% among 350; further: potency means the concentration at half of the fitted maximal effect; on the % scale 0 is the no-effect control and ±100 the full control effect
ELG1-Luc inh: confirmation of human ELG1-dependent DNA repair inhibitors; shares compounds with ELG1 DNA repair; HEK293T ELG1-luciferase levels, luminescence; cells co-treated with 5-fluorouridine; Potency, µM (series often up to 46.1 µM), inactives show top-dose activity change, negative = inhibition, actives largely listed as inhibitors; hit rate 68% among 670; further: potency means the concentration at half of the fitted maximal effect; on the % scale 0 is the no-effect control and ±100 the full control effect; nearly all actives have a fitted effect of over 55% in size
ELG1 MMS Luc: confirmation of human ELG1 repair inhibitors, MMS stimulated | shares compounds with ELG1 DNA repair | HEK293T luciferase-tagged ELG1 level, MMS stimulated | Potency, µM (titrated, usually from 46.1 µM), inactives show top-dose activity change, negative = inhibition, actives largely listed as inhibitors | hit rate 53% among 670; further: potency means the concentration at half of the fitted maximal effect; on the % scale 0 is the no-effect control and ±100 the full control effect; nearly all actives have a fitted effect of over 60% in size
ELG1 5-FU: confirmation of ELG1 repair inhibitors: viability with 5FU | shares compounds with ELG1 DNA repair | cell viability with 5-FU, ELG1-dependent repair | 670 tested, under 10 active | Potency, µM (doses to about 46.1 µM), without a hit: top-dose activity change, negative = viability loss, usual class: cytotoxic | AID 624250;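 further: ELG1-luc HEK293T cells cotreated with 5-fluorouridine at 10 µM final; potency means the concentration at half of the fitted maximal effect; viability measured 16 h after compound addition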
ELG1 MMS viab: confirmation of ELG1 repair inhibitors: viability with MMS; shares compounds with ELG1 DNA repair; Cell viability with MMS, ELG1-dependent DNA repair; hit rate 33% among 670; AID 624251; Potency, µM (titrated, usually from 46.1 µM), without a hit: at the top dose activity change, negative = viability loss, usual class: cytotoxic;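 further: ELG1-luc HEK293T cells co-treated with 10 µM MMS; potency means the concentration at half of the fitted maximal effect; viability read 16 h after compound addition; on the % scale 0 is the no-effect control and ±100 the full control effect; nearly all actives have a fitted effect of over 60% in size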
ELG1 unstim viab: affects unstimulated cell viability, ELG1 hit counter-screen; cell viability counter-screen, unstimulated, luminescence; Potency, µM (top dose mostly 45.9 µM), for inactives: at the highest dose activity change, negative = loss of viability, usual class: cytotoxic; shares compounds with ELG1 DNA repair; hit rate 8% among 900;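 further: potency means the concentration at half of the fitted maximal effect; compound exposure lasted 16 hours before reading; on the % scale 0 is the no-effect control and ±100 the full control effect; nearly all actives have a fitted effect of over 55% in size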
FLuc enzyme: counter-screen for ELG1 repair inhibitors: firefly luciferase inhibition. shares compounds with ELG1 DNA repair. purified firefly luciferase, luminescence counter-screen. Potency, µM (highest dose often 57.5 µM), without a hit: at the highest dose activity, negative = inhibition, usual class: inhibitors. hit rate 10% among 350. AID 624253; further: potency means the concentration at half of the fitted maximal effect; on the % scale 0 is the no-effect control and ±100 the full control effect
The depositor's hits bear a star; i = inactive; ? = inconclusive; · = not tested or not shown. Unless noted, the call rests on the fitted dose curve; in most records, active means well fitted curve in the direction sought with a large enough effect; inconclusive means small, poorly fitted or top-dose-only effect, or another doubt; inactive means no such curve, though single readings can be large; an effect the other way counts as inactive or inconclusive.

SMILES	ELG1 DNA repair	TRPV1 ag	FUS yeast rescue	Giardia kill	TRPV1 PAM	ELG1-Luc inh	ELG1 MMS Luc	ELG1 5-FU	ELG1 MMS viab	ELG1 unstim viab	others
O=c1cc(-c2ccccc2)oc2ccc(Br)cc12	?	·	i	-24.4	·	·	·	·	·	-13.8%
C[C@@H](Nc1nc(Cl)nc2nc[nH]c12)c1ccccc1	·	·	·	-21.1	·	·	·	·	·	·
Cc1ccc(C(C)NC(=S)NCc2ccc(F)cc2)c(C)c1 (stereo not drawn)	3.5%	?	·	11.3	-4.0	·	·	·	·	·
CCc1nc2oc3ccccc3c(=O)c2c(=O)n1CCOC	6.2%	·	i	-6.6	·	·	·	·	·	·
COc1ccc(-c2cc(C(F)(F)F)n3nc(C(=O)Nc4cc(C)on4)cc3n2)cc1OC	3.66µM*	-0.4	i	7.9	-7.2	?	-4.3%	?	?	2.7%
O=C(/C=C/c1ccc(S(=O)(=O)N2CCOCC2)cc1)N1CCN(c2ccc(F)cc2)CC1	2.31µM*	23.0	i	1.4	-11.9	-27.9%	7.06µM*	-4.7%	?	?	ELG1 FLuc counter=-0.2%;FLuc enzyme=-15.2%
Cc1cc(NC(=O)CN2C(=O)/C(=C/c3ccc(C(C)C)cc3)SC2=S)no1	·	·	i	·	·	·	·	·	·	·
O=C(NOCc1ccccc1)c1ccccc1	?	2.0	i	-2.5	4.7	·	·	·	·	-11.6%
COc1ccc(OC)c(CNC(=O)c2nn(C)c3c2CS(=O)(=O)c2ccccc2-3)c1	3.26µM*	-4.9	i	9.8	3.1	11.2µM*	25.4%	9.3%	-8.9%	?
O=C(Nc1cccc(NC(=O)c2cccc([N+](=O)[O-])c2)n1)c1cccc([N+](=O)[O-])c1	2.06µM*	-6.7	i	-20.8	6.9	?	6.5%	-4.0%	?	?
O=S(=O)(c1cc(F)ccc1F)N1CCN(c2ncnc3ccccc23)CC1	4.61µM*	·	i	35.5	·	6.28µM*	2.23µM*	-14.3%	2.5µM*	?
O=C(O)c1cc(N2CCOCC2)nc2ccccc12	11.7%	-3.5	i	-5.9	7.4	·	·	·	·	·
COC(=O)c1sccc1S(=O)(=O)N(CC(=O)NCc1ccc(C)cc1)c1ccc(C)cc1	·	·	i	·	·	·	·	·	·	·
CC1(C)Cc2c(c(N3CCOCC3)nc3sc4c(=O)[nH]cnc4c23)CS1	-6.5%	1.9	i	19.8	-1.6	14.1µM*	6.4%	?	12.7%	-5.5%	ELG1 FLuc counter=6.0%;FLuc enzyme=2.8%
CCCc1ccc(-c2cc(C(=O)NN3CCOCC3)c3ccccc3n2)cc1	?	13.6	i	-13.0	-7.9	·	·	·	·	·
CC(=O)Nc1ccc(S(=O)(=O)N2CCN(Cc3ccccn3)CC2)cc1	-0.7%	-0.1	i	7.2	5.2	·	·	·	·	·
COc1ccccc1CNC(=O)Cn1c(=O)ccc2cc(S(=O)(=O)N3CCCC3)ccc21	·	·	i	·	·	·	·	·	·	·
Cc1csc2ncnc(NCCc3ccccn3)c12	1.46µM*	6.2	i	-2.5	11.4	?	1.58µM*	-2.6%	2.23µM*	?
COc1cc(Cl)c(C)cc1NC(=O)CN(C)Cc1cccc(OC)c1OC	2.59µM*	-3.8	i	-25.0	4.9	25µM*	15.8µM*	5.7%	14.1µM*	?
Cc1ccc(C)c(N2CCN(C(=O)c3cc4c(=O)n(Cc5cccnc5)ccc4nc3C)CC2)c1	·	·	i	·	·	·	·	·	·	·
CCOC(=O)N1CCN(C(=O)c2cc(COc3ccc4ncccc4c3)on2)CC1	9.2µM*	2.6	i	46.7	-2.1	19.9µM*	5.61µM*	-0.3%	4.45µM*	14.1µM*	ELG1 FLuc counter=-5.4%;FLuc enzyme=-3.3%
COc1ccc(-c2cc3cc(F)ccc3cn2)cc1	?	·	i	-14.1	·	·	·	·	·	-5.7%
CCOc1ccccc1NC(=O)CN1C(=O)COc2ccc(S(=O)(=O)NC3CCCC3)cc21	·	·	i	·	·	·	·	·	·	·
O=C(NCc1ccc2c(c1)OCO2)c1cccc2c1C(=O)N(C1CCCCC1)C2	6.4%	28.0	i	-4.5	-11.8	·	·	·	·	·

Bioassay records as filed in PubChem BioAssay.
